Assay outcomes deposited in PubChem BioAssay by several laboratories.
Shown are actives, neighbours in structure and some others; about 1.6% of the full set was active somewhere.
ATG4B inhibitor = blocks human ATG4B protease cleavage of LC3 substrate. inhibition, % at 8.33 µM. AID 504462. ATG4B cleavage of LC3-PLA2, NBD-HPC fluorescence, 1 h. Q9Y4P1. 340,000 compounds, 0.51% hits
PKA-R2B activ = activators of human PKA-R2B complex; activation, % at 11.4 µM; 340,000 compounds, 0.079% hits; PKA-R2B holoenzyme dissociation, Cy5-IP20 fluorescence polarization; R2B truncated from residue 108, S112A mutant; 0% DMSO only, 100% 113 µM cGMP; P22694+P31323;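 active means activation above a cutoff set at the mean over all compounds plus 3 SD, cut at about 18% in these data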;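 further: higher means more holoenzyme dissociation and a rise in polarization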
VLA-4 inh = inhibition in a human VLA-4 binding assay | P13612 | VLA-4 expressing cells, ligand binding flow cytometry | inhibition, % (about 7 µM as worked out from the volumes in the protocol) | 330,000 compounds, 0.2% hits | AID 2557; in the data active means inhibition above about 50%
PKA-R1A activ = activators of PKA-R1A complex. P00514+P68181. PKA-R1A dissociation, Cy5-IP20 fluorescence polarization; scaled: DMSO 0%, 113 µM cGMP 100%. activation, % at 11.4 µM. 340,000 compounds, 0.083% hits;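 active means percent activation above the mean of all tested compounds plus 3 SD, cut at about 19% in these data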;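 further: higher means more PKAc released from R1A so a rise in polarization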
NRP1-CendR mod = modulators of CendR peptide binding to human neuropilin-1; O14786; FAM-RPARPAR peptide binding to NRP-1, fluorescence polarization; inhibition, % at 25 µM; 360,000 compounds, 0.85% hits; AID 602438;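 active means inhibition or corrected inhibition above about 18%, plus a signal ratio from 0.5 to 1.5, limit read from the data, passing the limit was not always enough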
VLA-4 allo CP = human VLA-4 allosteric modulation in cherry picked compounds; shares compounds with VLA-4 inh; U937 cells, HUTS-21 LIBS mAb binding, flow cytometry; LDV ligand present at threefold Kd; inhibition, % at 6.7 µM; 1,300 compounds, 2% hits;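 further: 0% = ligand without compound and 100% = no ligand background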
* = called active by the depositor. Unless noted, no stated cut-off is given here; in the data, active means inhibition above about 40%; inactive means the rest.

For O=C(Nc1ccc2cccnc2c1)c1ccc(Br)cc1 the results were ATG4B inhibitor -0.6, PKA-R2B activ 1.6, VLA-4 inh -1.2, PKA-R1A activ -17.8 and NRP1-CendR mod -10.5.
Screening COc1ccccc1NS(=O)(=O)c1cc(NC(=O)CNC(=O)c2ccccc2)ccc1C returned ATG4B inhibitor -13.3, PKA-R2B activ -3.7, VLA-4 inh 53.3*, PKA-R1A activ -4.4, NRP1-CendR mod -6.8 and VLA-4 allo CP -0.4.
Screening Cc1cc(C2=CC(=O)C[C@H](c3ccc4c(c3)OCO4)C2)ccc1F returned ATG4B inhibitor -3.7, PKA-R2B activ -0.6, VLA-4 inh 0.0, PKA-R1A activ -1.9 and NRP1-CendR mod 2.3.
`O=C1Cc2cc(S(=O)(=O)Nc3ccc(N4CCOCC4)cc3)ccc2N1` gave ATG4B inhibitor 9.3, PKA-R2B activ -1.6, VLA-4 inh 9.7, PKA-R1A activ -3.8, NRP1-CendR mod -4.7 and VLA-4 allo CP -10.2.
Screening CC(OC(=O)c1ccc(O)cc1)C(=O)Nc1cc(C(F)(F)F)ccc1Cl (stereo not drawn) returned ATG4B inhibitor -6.5, PKA-R2B activ 1.7, VLA-4 inh 3.5, PKA-R1A activ -14.4, NRP1-CendR mod -5.6 and VLA-4 allo CP -8.6.
CCN1C(=O)[C@H]2[C@@H](c3ccc(C(F)(F)F)cc3)N[C@]3(CCCN(Cc4ccc(OC)cc4)C3=O)[C@H]2C1=O was read as PKA-R2B activ -8.8, PKA-R1A activ -2.9 and NRP1-CendR mod 7.2.
`Fc1ccc2cc(-c3ccsc3)ncc2c1` gave ATG4B inhibitor 5.7, PKA-R2B activ -4.8, VLA-4 inh 14.0, PKA-R1A activ -0.3 and NRP1-CendR mod -4.6.
`Cc1ccc(NC(=S)NCCSc2ccc(Cl)cc2)cc1` gave ATG4B inhibitor 7.7, PKA-R2B activ 2.9, VLA-4 inh 9.8, PKA-R1A activ -6.5 and NRP1-CendR mod 5.4.
For CN1C(=O)N(CC(=O)N2CCN(c3ncccn3)CC2)C(=O)C12CCCCC2 the results were ATG4B inhibitor -1.0, PKA-R2B activ 9.8, PKA-R1A activ -0.7 and NRP1-CendR mod -1.3.
Cc1cc(C)cc(N(CC(=O)Nc2cc(C)ccc2C)S(=O)(=O)c2c(C)[nH]c(=O)[nH]c2=O)c1 was read as ATG4B inhibitor 5.4, PKA-R2B activ -0.9, VLA-4 inh 5.5, PKA-R1A activ 5.2, NRP1-CendR mod 5.6 and VLA-4 allo CP 1.8.
`CCN1CCN(Cc2ccc(NC(=O)c3ccc(C)c(NC(=O)N4CCNC4=O)c3)cc2C(F)(F)F)CC1` gave ATG4B inhibitor -7.2, PKA-R2B activ -16.7, VLA-4 inh -5.9, PKA-R1A activ -26.3, NRP1-CendR mod -11.2 and VLA-4 allo CP 6.1.
COCCCn1c(SC(C)C(=O)NC2CC2)nc2ccccc2c1=O (stereo not drawn) was read as ATG4B inhibitor -3.3, PKA-R2B activ -5.5, VLA-4 inh 2.7, PKA-R1A activ 11.8 and NRP1-CendR mod 5.1.
For CCNc1nc2c(c(=O)n(C)c(=O)n2C)n1Cc1ccc(Cl)cc1 the results were ATG4B inhibitor -2.9, PKA-R2B activ 1.0, VLA-4 inh 56.6*, PKA-R1A activ -6.5, NRP1-CendR mod 2.1 and VLA-4 allo CP 5.4.
Screening CCCCNC(=O)C1(C)CCN1C(=O)c1cccc(OC(C)=O)c1C (stereo not drawn) returned NRP1-CendR mod -9.5.
For O=C(COC(=O)c1ccccc1Br)Nc1ccc(F)cc1 the results were ATG4B inhibitor -0.1, PKA-R2B activ -8.4, VLA-4 inh 11.3, PKA-R1A activ 2.9, NRP1-CendR mod 1.6 and VLA-4 allo CP 5.3.
`CCOC(=O)C1=C(C)C2C3C(=O)N(c4ccccc4C)C(=O)C3C1(C)C1C(=O)N(c3ccccc3C)C(=O)C21` (stereo not drawn) gave ATG4B inhibitor -4.3, PKA-R2B activ -14.5, VLA-4 inh 17.6, PKA-R1A activ 3.2 and NRP1-CendR mod 3.4.
For Cc1ccc(S(=O)(=O)N2[C@@H](c3ccc(Br)cc3)C(C(=O)O)=C[C@H]2C(C)(C)C)cc1 the results were ATG4B inhibitor -9.1, PKA-R2B activ -9.1, VLA-4 inh 51.5*, PKA-R1A activ 7.8, NRP1-CendR mod -12.4 and VLA-4 allo CP -1.4.
`CCOC(=O)c1c(C)[nH]c(C)c1C(=O)CSc1nc2ccccc2n1CC` gave ATG4B inhibitor -0.4, PKA-R2B activ -12.1, VLA-4 inh 11.4, PKA-R1A activ 0.2 and NRP1-CendR mod 3.0.
For Cc1cn(-c2cc(C(=O)Nc3ccc(C)c(NC(=O)N4CCNC4=O)c3)cc(C(F)(F)F)c2)cn1 the results were ATG4B inhibitor -7.9, PKA-R2B activ -1.5, VLA-4 inh 59.4*, PKA-R1A activ -4.5, NRP1-CendR mod -4.2 and VLA-4 allo CP -25.3.
`CCc1cc(=O)[nH]c(-n2[nH]c(-c3ccccc3)cc2=O)n1` gave ATG4B inhibitor -2.8, PKA-R2B activ 2.1, VLA-4 inh -8.6, PKA-R1A activ 8.9, NRP1-CendR mod 3.8 and VLA-4 allo CP 3.7.
For COc1ccc(OC)c2sc(NC(=O)c3cccc(N4C(=O)CCC4=O)c3)nc12 the results were ATG4B inhibitor 3.2, PKA-R2B activ -4.7, VLA-4 inh 64.6*, PKA-R1A activ 10.7, NRP1-CendR mod -0.5 and VLA-4 allo CP 4.0.
Screening COCOc1ccc(C=O)c(O)c1 returned ATG4B inhibitor -21.5, PKA-R2B activ -4.4, VLA-4 inh -15.9, PKA-R1A activ -4.9 and NRP1-CendR mod 2.6.
Screening CCN(CC)c1ccc(/C=N/NC(=O)c2ccco2)c(O)c1 returned ATG4B inhibitor -7.0, PKA-R2B activ 0.4, VLA-4 inh 8.3, PKA-R1A activ -6.8 and NRP1-CendR mod -58.3.
Screening Cc1cc(/C=C(/C#N)C(=O)Nc2ccccc2)c(C)n1-c1cccnc1 returned ATG4B inhibitor -6.5, PKA-R2B activ 8.1, VLA-4 inh 94.5*, PKA-R1A activ 7.5, NRP1-CendR mod 4.4 and VLA-4 allo CP -2.2.
`COCCCn1[nH]c2c3c(ccc2c1=O)C(=O)c1ccccc1C3=O` gave ATG4B inhibitor 2.4, PKA-R2B activ -5.8, VLA-4 inh 91.6*, PKA-R1A activ -0.9, NRP1-CendR mod 11.8 and VLA-4 allo CP -1.4.
O=C(CNc1ccccc1)N/N=C/c1c(O)ccc2ccccc12 was read as ATG4B inhibitor -26.8, PKA-R2B activ 6.1, VLA-4 inh 50.3*, PKA-R1A activ -6.5, NRP1-CendR mod -19.8 and VLA-4 allo CP -2.8.
Screening Cc1cc(C)n(/C(=C\N(C)C)C(=O)c2ccc(Cl)cc2)n1 returned ATG4B inhibitor 0.7, PKA-R2B activ -8.5, VLA-4 inh 14.5, PKA-R1A activ -9.8 and NRP1-CendR mod 9.1.
